Inconclusive results are not listed. A number with no mark means an inactive call. Active and inactive are the calls of the source. The call rests on the fitted dose curve; in most records, active means well fitted inhibition curve with a large enough effect; inconclusive means small, poorly fitted or top-dose-only effect; inactive means flat fitted curve, though single readings scatter.
What was measured:
HaCat [1] = assay: Cytotoxic Profiling of Annotated Libraries Using Quantitative High-Throughput Screening (AID 1296008); conditions: Five cell lines viability, CellTiter-Glo ATP luminescence, 48-72 h; max response: stronger effect = lower value; on max response: on the % scale 0 is the no-effect control and ±100 the full control effect
In short: (§1)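 Compounds were pin-transferred onto cells and incubated 48 or 72 hr at 37 degree Celsius, 95% humidity. CellTiter-Glo was added, plates sat 10 min at room temperature, then ATP-coupled luminescence was imaged as the viability read-out.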

NIH3T3 = assay: as above; conditions: Five cell lines viability, CellTiter-Glo ATP luminescence, 48-72 h; max response: stronger effect = lower value
In short: as §1

KB-3-1 = assay: as above; conditions: Five cell lines viability, CellTiter-Glo ATP luminescence, 48-72 h; max response: stronger effect = lower value
In short: as §1

HACAT [2] = assay: qHTS assay to identify novel small-molecules to repurpose for Merkel cell carcinoma treatment (AID 1296009); conditions: MCC and control cell lines, CellTiter-Glo viability, 72 h; at 44.8 µM (top of the series) unless noted
In short: (§2)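 Luminescence from CellTiter-Glo, read 10 min after addition at room temperature, reported viability following a 72 hr, 37 degree celsius treatment with NPC or MIPE compounds in titration; values normalized to plate controls.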

HEK293T = assay: as above; conditions: MCC and control cell lines, CellTiter-Glo viability, 72 h
In short: as §2
Further: nearly all actives have a fitted effect of over 60% in size.
Potency means the concentration at half of the fitted maximal effect.

SMILES: CC[N+]1(C/C2=C/CCCCCC2)CCC(NC(=O)C2c3cc(Cl)ccc3Oc3ccc(Cl)cc32)CC1 (centres undefined)
- max response (HaCat [1]): -26%
- outcome (NIH3T3): inactive

SMILES: Cc1ccc(F)cc1S(=O)(=O)N[C@@H]1CCN(Cc2ccc(OC(C)C)cc2)C1
- max response (HaCat [1]): -5.2%
- max response (NIH3T3): -14.7%

SMILES: COc1cc(/C=C/C(=O)NCCn2c(C(F)(F)F)cc3ccccc32)cc(OC)c1OC
- max response (HaCat [1]): -29.1%
- max response (NIH3T3): -23.8%

SMILES: C[C@@H]1O[C@@H](O[C@H]2[C@@H]3C=CO[C@@H](O[C@@H]4O[C@H](CO)[C@@H](O)[C@H](O)[C@H]4O)[C@@H]3[C@@]3(CO)O[C@@H]23)[C@H](O)[C@H](OC(=O)/C=C/c2ccccc2)[C@H]1O
- outcome (HaCat [1]): inactive
- outcome (KB-3-1): inactive
- outcome (HACAT [2]): inactive [at 17.4 µM]

SMILES: O=C(N[C@@H]1CCCc2c1cnn2-c1ccc(F)cc1F)c1ccccn1
- max response (HaCat [1]): -21.6%
- max response (NIH3T3): 3.41%

SMILES: O=C(NCCN1CCN(c2cccc3ccc(O)cc23)CC1)c1ccc(F)cc1
- max response (HaCat [1]): -4.85%
- max response (NIH3T3): 3.66%

SMILES: C=C1C(=O)O[C@@H]2/C=C(\CO)CC/C=C(/C=O)C[C@H](O)[C@@H]12
- max response (HaCat [1]): -0.314%
- outcome (KB-3-1): inactive
- Potency (HEK293T): 18.4 µM (active)

SMILES: C=CC(=O)N1CCC(Oc2cc3c(Nc4ccc(Cl)c(Cl)c4F)ncnc3cc2OC)CC1
- max response (HaCat [1]): -116%
- Potency (NIH3T3): 14.6 µM (active)

SMILES: CC(=O)C1=CCC2C3CC=C4CC(O)CC(O)C4(C)C3C(O)CC12C (centres undefined)
- max response (HaCat [1]): 1.07%
- outcome (NIH3T3): inactive

SMILES: COc1ccc(C#Cc2ccc(C(=O)N3CCC[C@@H](CO)C3)cc2)cc1
- max response (HaCat [1]): 1.97%
- max response (NIH3T3): -25.7%

SMILES: C=C(C)C(=O)O[C@H]1/C(C=O)=C\CC/C(CO)=C/[C@H]2OC(=O)C(=C)[C@@H]2[C@@H]1OC
- outcome (HaCat [1]): inactive
- max response (KB-3-1): 9.81%
- outcome (HACAT [2]): inactive

SMILES: C=C1C(=O)OC2CC(C)=C(C(C)CCCOC(C)=O)C(OC(=O)CC(C)CC)C12 (centres undefined)
- max response (HaCat [1]): -2.4%
- max response (NIH3T3): -17.5%

SMILES: CC(=O)OC1CCC2(C)C(CCC3(C)C2CC=C2C4C(C)C(C)CCC4(C)CCC23C)C1(C)C(=O)O (centres undefined)
- max response (HaCat [1]): 3.45%
- max response (NIH3T3): -0.103%

SMILES: CN(C)CCC(CSc1ccccc1)Nc1ccc(S(=O)(=O)NC(=O)c2ccc(N3CCN(Cc4ccccc4-c4ccc(Cl)cc4)CC3)cc2)cc1[N+](=O)[O-] (centres undefined)
- Potency (HaCat [1]): 23.1 µM (active)
- max response (NIH3T3): -12.9%

SMILES: C=CC(=O)Nc1cc(-n2c(=O)ccc3cnc4ccc(-c5ccc(NS(C)(=O)=O)cc5)cc4c32)ccc1C
- max response (HaCat [1]): -9.43%
- max response (NIH3T3): -11.5%

SMILES: COc1cc2ncc(-c3ccccc3)nc2cc1OC
- outcome (HaCat [1]): inactive
- outcome (NIH3T3): inactive
- outcome (HACAT [2]): inactive

SMILES: COc1ccc(-c2ccccc2)cc1NS(=O)(=O)c1cc(Cl)cc(Cl)c1O
- outcome (HaCat [1]): inactive
- max response (KB-3-1): 4.02%
- outcome (HACAT [2]): inactive [at 17.4 µM]

SMILES: C#CCNCc1cc2cc(OCc3ccccc3)ccc2[nH]1
- max response (HaCat [1]): -12.3%
- max response (NIH3T3): -24.7%

SMILES: O=C(Nc1ccc2[nH]c(=O)oc2c1)C(=O)N1CCC(Cc2ccc(F)cc2)CC1
- max response (HaCat [1]): 4.96%
- max response (NIH3T3): -23.6%

SMILES: O=c1[nH]cnc2[nH]cc(CN3CCCCC3)c12
- max response (KB-3-1): -7.83%

SMILES: CC(=O)OC1CC(O)(C(C)C)C2C(OC(=O)c3ccc(O)cc3)C=C(C)C(=O)CC12C (centres undefined)
- outcome (HaCat [1]): inactive
- max response (NIH3T3): 0.784%
- outcome (HACAT [2]): inactive [at 17.4 µM]

SMILES: Nc1nc2c(c(N3CC[C@@H](N)C3)n1)CCCc1ccccc1-2
- outcome (HaCat [1]): inactive
- max response (NIH3T3): -2.56%
- outcome (HACAT [2]): inactive

SMILES: O=[N+]([O-])c1ccc(Oc2ccc(N=C=S)cc2)cc1
- max response (KB-3-1): -16.8%

SMILES: COC(=O)c1ccc2c(c1)nc(NC(=O)c1ccccc1)n2CCCc1ccccc1
- outcome (HaCat [1]): inactive
- max response (NIH3T3): 1.52%
- outcome (HACAT [2]): inactive

SMILES: O=C(CO)[C@@H](O)[C@H](O)[C@H](O)CO
- max response (KB-3-1): -8.15%

SMILES: O=S(O)CO
- max response (KB-3-1): -16%

SMILES: C/C=C/C=C/c1cc2c(C=O)c(O)c(CC=C(C)C)cc2o1
- outcome (HaCat [1]): inactive
- max response (NIH3T3): 1.86%
- outcome (HACAT [2]): inactive

SMILES: CCCCCCCCCCCCCCCC(=O)OC[C@H](O)[C@H]1OC(=O)C(O)=C1O
- max response (KB-3-1): -14.1%

SMILES: CC(C)(O)C(=O)N1CCN(c2ccc(C(F)(F)F)c(C3=C(c4c[nH]c5ccccc45)C(=O)NC3=O)c2)CC1
- outcome (HaCat [1]): inactive
- max response (NIH3T3): -9.17%
- outcome (HACAT [2]): inactive

SMILES: CS(=O)(=O)OCCCNCCCOS(C)(=O)=O
- max response (KB-3-1): -5.57%
